{
  "source": "PubChem BioAssay (NCATS)",
  "note": "Results filed as inconclusive are left out. Entries that show only a call come without a potency. Active and inactive are the calls of the source. The call rests on the fitted dose curve; in most records, active means well fitted inhibition curve with a large enough effect; inconclusive means small, poorly fitted or top-dose-only effect; inactive means flat fitted curve, though single readings scatter. Potency means the concentration at half of the fitted maximal effect.",
  "data": [
    {"target": "Glutathione peroxidase 1 (Homo sapiens) (UniProt P07203)", "sequence (P07203 whole entry, looked up)": "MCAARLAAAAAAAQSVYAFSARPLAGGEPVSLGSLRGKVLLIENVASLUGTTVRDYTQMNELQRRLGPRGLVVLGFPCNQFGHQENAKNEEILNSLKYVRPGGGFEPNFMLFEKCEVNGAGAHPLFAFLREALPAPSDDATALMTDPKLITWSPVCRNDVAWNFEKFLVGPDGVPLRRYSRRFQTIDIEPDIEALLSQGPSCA", "experiment": "Primary qHTS Assay for Inhibitors of Recombinant Selenoprotein Glutathione Peroxidase 1 (GPX1) (AID 1845191); further: nearly all actives have a fitted effect of over 65% in size", "details": "recombinant GPX1, GR-coupled NADPH fluorescence, 15 min; series mostly up to 48.8 µM", "outline": "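Recombinant GPX1 (10 nM final) was preincubated with compound for 30 min at room temperature, then reacted with 1 mM GSH, 0.5 mM CHP, 0.5 mM NADPH and 100 nM glutathione reductase; NADPH fluorescence (340/450 nm) was read at 0 and 15 min.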", "values": [
      {"smiles": "CCN(C(=O)CO)[C@H]1CN(C(=Nc2cccc(OC(F)F)c2)NC#N)N=C1c1ccc(Cl)c(Cl)c1", "Potency": "inactive"},
      {"smiles": "COCC1=C(C(=O)O)N2C(=O)[C@@H](NC(=O)/C(=N\\OC)c3csc(N)n3)[C@H]2SC1", "Potency": "18 µM (active)"},
      {"smiles": "O=C1Cc2ccccc2N1", "Potency": "inactive"},
      {"smiles": "O=C(Cn1c(=O)oc2cc(S(=O)(=O)N3CCCCC3)ccc21)NCc1ccc(Cl)cc1", "Potency": "inactive"},
      {"smiles": "Cn1c(/C=C/C(=O)NO)ccc1/C=C/C(=O)c1cccc(F)c1", "Potency": "inactive"},
      {"smiles": "Nc1nc(NCc2ccccc2)c2[nH]cnc2n1", "Potency": "inactive"},
      {"smiles": "O=C(CCc1cc(=O)[nH]o1)N[C@H](C1CCNCC1)C1CC(O)C1", "note": "(some centres undefined)", "Potency": "inactive"},
      {"smiles": "Cc1cc(Nc2cccc(Cl)c2)nc2ccc(NC(=O)Cc3cccc(C(F)(F)F)c3)cc12", "Potency": "inactive"},
      {"smiles": "CN(Cc1ccccc1)C(=O)[C@H](NC(=O)c1cc2cc(NC(=O)c3ccccc3-c3ccc(C(F)(F)F)cc3)ccc2n1C)c1ccccc1", "Potency": "inactive"},
      {"smiles": "Cc1ccc(N2CCN(C(=O)CCc3c(C)nc4c(c3C)c(=O)n(C)c(=O)n4C)CC2)c(C)c1", "Potency": "inactive"},
      {"smiles": "CCN1CCN(C(c2ccc(C)cc2)c2sc3nc(-c4ccco4)nn3c2O)CC1", "note": "(centres undefined)", "Potency": "inactive"},
      {"smiles": "CC(C)=C(C#N)C(=O)N1CCCN(c2cc(NCCC(=O)O)nc(-c3ccccn3)n2)CC1", "Potency": "inactive"},
      {"smiles": "CC1(COc2ccc(N3CCC(Oc4ccc(OC(F)(F)F)cc4)CC3)cc2)Cn2cc([N+](=O)[O-])nc2O1", "note": "(centres undefined)", "Potency": "inactive"},
      {"smiles": "OCCN1CCN(C(c2ccc(Cl)cc2Cl)c2sc3nc(-c4ccco4)nn3c2O)CC1", "note": "(centres undefined)", "Potency": "inactive"},
      {"smiles": "CN(Cc1cccc(N2CCN(C(c3ccccc3)c3ccccc3)CC2)c1)[S+](C)(=O)[O-]", "Potency": "inactive"},
      {"smiles": "COc1ccc(Cl)cc1NC(=O)Nc1cc(C)nc2ccccc12", "Potency": "inactive"},
      {"smiles": "COc1ccc(-c2nn3c(-c4ccco4)nnc3s2)cc1OC", "Potency": "inactive"},
      {"smiles": "CCN(CCN(C)C)C(=O)CNCc1cc(C(=O)O)ccn1", "Potency": "inactive"},
      {"smiles": "Clc1ccc(-c2csc(NN=C3CCCC3)n2)cc1", "Potency": "inactive"},
      {"smiles": "O=C1NC(=O)/C(=C/c2ccc3c(c2)OCO3)S1", "Potency": "inactive"},
      {"smiles": "CC(C)n1cnc2c(NCc3ccccc3)nc(NCCCO)nc21", "Potency": "inactive"},
      {"smiles": "C1CCC[C@H]2CCCN3CC[C@H](CCCCCC[C@@H]4CCCN5CC[C@H](CC1)O[C@H]45)O[C@H]23", "activity, negative = inhibition": "1.08% [at 0.127 µM] (inactive)"},
      {"smiles": "O=C(CCl)Nc1ccc(S(=O)(=O)c2ccc(NC(=O)CCl)cc2)cc1", "Potency": "inactive"},
      {"smiles": "CC(C)CCC[C@@H](C)[C@H]1CC[C@H]2[C@@H]3CC[C@H]4C[C@@H](O)CC[C@]4(C)[C@@H]3CC[C@]12C", "Potency": "inactive"},
      {"smiles": "N=c1sc2c(n1CC(=O)c1ccc([N+](=O)[O-])cc1)CCCC2", "Potency": "inactive"},
      {"smiles": "Cn1c(=O)oc2ccc(C(=O)N[C@H](C3CCNCC3)C3CC(O)C3)cc21", "note": "(some centres undefined)", "Potency": "inactive"},
      {"smiles": "COC(=O)N(C)Cc1cccc(N2CCN(C(c3ccccc3)c3ccccc3)CC2)c1", "Potency": "inactive"},
      {"smiles": "COc1cccc(C(c2sc3nc(-c4ccco4)nn3c2O)N2CCN(C)CC2)c1", "note": "(centres undefined)", "Potency": "inactive"},
      {"smiles": "C[C@]12C=CC(=O)C=C1CC[C@@H]1[C@@H]2[C@@H](O)C[C@@]2(C)[C@H]1CC[C@]2(O)C(=O)COC(=O)c1cccc(S(=O)(=O)O)c1", "Potency": "inactive"},
      {"smiles": "CCn1c(-c2nc3cc(C(=O)N4CCC[C@@H](N)C4)cc(OC)c3n2C)cc2ccccc21", "Potency": "inactive"},
      {"smiles": "Cc1nc2c(C#N)c[nH]n2c(=O)c1C(C)C", "Potency": "inactive"},
      {"smiles": "CN(C)c1ccc(C(=O)NCCCCCC(=O)NO)cc1", "Potency": "inactive"},
      {"smiles": "Fc1ccc(N2CCN(c3nc4ccccc4c4nc(-c5ccccc5)nn34)CC2)cc1", "Potency": "inactive"},
      {"smiles": "O=C(N[C@H]1CCS[C@H]2CCC[C@@H](C(=O)O)N2C1=O)[C@@H](S)Cc1ccccc1", "Potency": "10.1 µM (active)"},
      {"smiles": "Nc1nc(CC(=O)Nc2ccc(CCNC[C@H](O)c3ccccc3)cc2)cs1", "Potency": "inactive"},
      {"smiles": "O=[N+]([O-])c1cc(S(=O)(=O)Nc2ccc(O)c3ccccc23)ccc1Cl", "Potency": "inactive"},
      {"smiles": "CN1CCN(C(c2ccc(F)cc2)c2sc3nc(-c4ccco4)nn3c2O)CC1", "note": "(centres undefined)", "Potency": "inactive"},
      {"smiles": "CCCCCCCCn1cc(CC(N)=O)c2cc(-c3cccc(C)c3)ccc21", "Potency": "inactive"},
      {"smiles": "O=C1COc2c(CCNCCN(C(=O)CCNCCc3ccc(Cl)c(Cl)c3)C3CCCCC3)ccc(O)c2N1", "Potency": "inactive"}
    ]}
  ]
}
